Measured values taken from PubChem BioAssay (Tox21).
Records with an inconclusive call do not appear. A call without a number means that no potency is given here. Unmarked numbers belong to inactive results. The source made the active and inactive calls. Calls follow the shape of the full dose curve.

Experiment: p53 small molecule agonists, cell-based qHTS assay with human liver microsomes (AID 1963577)
Conditions: HCT-116 p53RE-bla with human liver microsomes, ratio, 16 h; series mostly up to 66 µM
Summary of the method: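 p53RE-bla reporter cells were pre-incubated 5 h at 37 C, then treated with compounds plus human liver microsomes (0.5 mg/mL final) and NADPH (0.5 mg/mL final) for 16 h at 37 C. Beta-lactamase activity was read by LiveBLAzer fluorescence after 2 h at room temperature.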

Row | Compound | Potency | activation
1 | O=c1[nH]c(=O)n([C@H]2C[C@H](O)[C@@H](CO)O2)cc1I | inactive | 
2 | CC[N+](CC)(CC)CCOc1cccc(OCC[N+](CC)(CC)CC)c1OCC[N+](CC)(CC)CC | inactive | 
3 | C[N+]1(C)[C@@H]2CC(OC(=O)[C@H](CO)c3ccccc3)C[C@H]1[C@@H]1O[C@@H]12 (some centres undefined) | inactive | 
4 | C[C@@H]1C[C@H]2[C@@H]3CCC4=CC(=O)C=C[C@]4(C)[C@@]3(F)[C@@H](O)C[C@]2(C)[C@H]1C(=O)CO | inactive | 
5 | C[C@H]1C[C@H]2[C@@H]3CCC4=CC(=O)C=C[C@]4(C)[C@@]3(F)[C@@H](O)C[C@]2(C)[C@@]1(O)C(=O)COP(=O)(O)O | inactive | 
6 | CCOC(=O)OC(C)OC1=C(C(=O)Nc2ccccn2)N(C)S(=O)(=O)c2ccccc21 (centres undefined) | inactive | 
7 | C[N+](C)(C)CC(O)CC(=O)[O-] (centres undefined) | inactive | 
8 | Cc1cccc(C)c1OCC(C)N (centres undefined) | inactive | 
9 | CC1=NS(=O)(=O)c2cc(Cl)ccc2N1 | inactive | 
10 | CC(C)NCC(O)c1ccc(NS(C)(=O)=O)cc1 (centres undefined) | inactive | 
11 | CC[C@H]1OC(=O)[C@H](C)[C@@H](O[C@H]2C[C@@](C)(OC)[C@@H](O)[C@H](C)O2)[C@H](C)[C@@H](O[C@@H]2O[C@H](C)C[C@H](N(C)C)[C@H]2O)[C@](C)(OC)C[C@@H](C)C(=O)[C@H](C)[C@@H](O)[C@]1(C)O | inactive | 
12 | CC[C@H]1OC(=O)[C@H](C)[C@@H](O[C@H]2C[C@@](C)(OC)[C@@H](O)[C@H](C)O2)[C@H](C)[C@@H](O[C@@H]2O[C@H](C)C[C@H](N(C)C)[C@H]2O)[C@](C)(O)C[C@@H](C)C(=O)[C@H](C)[C@@H](O)[C@]1(C)O | inactive | 
13 | NCCCNCCSP(=O)(O)O |  | 9.01% [at 5.99 µM]
14 | NS(=O)(=O)c1cc2c(cc1Cl)NC(C(Cl)Cl)NS2(=O)=O (centres undefined) | inactive | 
15 | CCOC(=O)[C@H](CCc1ccccc1)N[C@@H](C)C(=O)N1CCC[C@H]1C(=O)O | inactive | 
16 | COC(=O)[C@@H]1[C@H]2C[C@H]3c4[nH]c5ccccc5c4CCN3C[C@@H]2CC[C@@H]1O | inactive | 
17 | Oc1cccc(O)c1O | inactive | 
18 | COc1cc(C(=O)NC2CCCNC2)cc(OC)c1OC (centres undefined) | inactive | 
19 | CCN[C@@H]1C[C@H](N)[C@@H](OC2OC(CN)=CCC2N)[C@H](O)[C@H]1O[C@H]1OC[C@](C)(O)[C@H](NC)[C@H]1O (some centres undefined) |  | 2.31% [at 0.249 µM]
20 | O=C(O)CCNC(=O)c1ccccc1 | inactive | 

Row | Compound | Potency | activation
21 | CN1CCN(C(c2ccccc2)c2ccccc2)CC1 | inactive | 
22 | CCCN(CCC)C(=O)C(CCC(=O)O)NC(=O)c1ccccc1 (centres undefined) | inactive | 
23 | CNS(=O)(=O)Cc1ccc2[nH]cc(CCN(C)C)c2c1 | inactive | 
24 | CCN(CC)CCNC(=O)c1cc(S(C)(=O)=O)ccc1OC | inactive | 
25 | CCOC(=O)[C@H](CCc1ccccc1)N[C@@H](C)C(=O)N1[C@H](C(=O)O)C[C@@H]2CCC[C@@H]21 | inactive | 
26 | Nc1ccc(S(=O)(=O)NC(=O)c2ccccc2)cc1 | inactive | 
27 | CN1CCN(c2c(F)cc3c(=O)c(C(=O)O)cn(CCF)c3c2F)CC1 | inactive | 
28 | CCn1cc(C(=O)O)c(=O)c2cnc(N3CCCC3)nc21 |  | 10.8% [at 5.99 µM]
29 | CCn1cc(C(=O)O)c(=O)c2cc(F)c(N3CCNCC3)cc21 | inactive | 
30 | Cc1[nH]cnc1CN1CCc2c(c3ccccc3n2C)C1=O | inactive | 
31 | CC(C)(C)NCC(O)COc1cccc2c1C[C@H](O)[C@H](O)C2 (some centres undefined) | inactive | 
32 | O=C(Oc1ccccc1C(=O)O)c1ccccc1O | inactive | 
33 | C[n+]1ccccc1/C=N/O | inactive | 
34 | CC12CCC(CC1=O)C2(C)C (centres undefined) | inactive | 
35 | COC(=O)CCc1ccc(OCC(O)CNC(C)C)cc1 (centres undefined) | inactive | 
36 | NCCCCCC(=O)O | inactive | 
37 | CCOc1cc(N)c(Cl)cc1C(=O)NCC1CN(Cc2ccc(F)cc2)CCO1 (centres undefined) | inactive | 
38 | CCCc1nn(C)c2c(=O)[nH]c(-c3cc(S(=O)(=O)N4CCN(C)CC4)ccc3OCC)nc12 | inactive | 
39 | Cc1ccc(S(=O)(=O)NC(=O)NN2CC3CCCC3C2)cc1 (centres undefined) | inactive | 
